Results taken from PubChem BioAssay (NCI).
This is part of a sample that, as a whole, favours compounds with a hit. Of some 83,000 tested, about 20% had one in any assay.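 Compound tested at a single concentration for 48 hours in 96-well plates; a percent growth value below 10 was scored as active.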 A number with no mark means an inactive call. Activity calls are given as the source filed them.

Columns and labels:
Experiment in all cases: NCI-60 one-dose screen, 48 h (100 = growth as untreated, 0 = no growth, -100 = all killed)
Conditions in all cases: 10 µM unless noted
[1] = test system: SK-MEL-2 melanoma
[2] = test system: EKVX NSCLC
[3] = test system: SN12C renal
[4] = test system: UO-31 renal
[5] = test system: TK-10 renal
[6] = test system: ACHN renal
[7] = test system: A498 renal
[8] = test system: CCRF-CEM leukemia
[9] = test system: MOLT-4 leukemia
[10] = test system: CAKI-1 renal

SMILES | growth [1] | growth [2] | growth [3] | growth [4] | growth [5] | growth [6] | growth [7] | growth [8] | growth [9] | growth [10]
COc1ccc2c(c1OC)CO[C@@H]2[C@H]1c2c(cc3c(c2OC)OCO3)CCN1S(=O)(=O)c1cn(C)cn1 | 36.3% | 45.6% | 41.1% | 46.2% | 54.1% | 36.6% | -21.3% (active) | 21.4% | 27.4% | –
Nc1cc(C(=O)NC[C@H]2CN(c3ccc(N4CCC(C(=O)O)CC4)cc3)C(=O)O2)ccc1Cl | 115% | 95.3% | 98.8% | 80.4% | 104% | 101% | 95.8% | 104% | 99.4% | –
CC1CCN(CCOc2ccc(CNc3ccc4nc(CCC5CCCCC5)[nH]c4c3)cc2)CC1 | -49.9% (active) | 65% | 57.9% | -31.9% (active) | 73.1% | 54.7% | 2.94% (active) | 11.8% | 11.2% | –
Nc1ncnc2c1C(c1ccccc1)c1ccc3ccccc3c1O2 (centres undefined) | 91.1% | 90.6% | 73.6% | 56.5% | 96% | 80.9% | 94.7% | 91.6% | 68.4% | –
O=C(Nc1nc(-c2ccc(Cl)cc2)nc2c1sc(=S)n2-c1ccccc1)C(F)(F)F | 43.3% | 55% | 57% | -41.9% (active) | -31.9% (active) | -48.5% (active) | -8.62% (active) | 72.2% | 82.6% | –
COc1ccc(C(=O)/C=C/c2c(C(F)(F)F)nc3ccccn23)cc1OC | 31.3% | 8.13% (active) | 16.1% | 25.9% | 29.9% | -41.1% (active) | 65.8% | 14.9% | 7.14% (active) | –
Nc1nc2ccccc2c2c1S(=O)(=O)c1ccc(Cl)cc1C2=O | 42% | 48.2% | 11.4% | -15.2% (active) | 16.6% | 17.8% | 56.9% | -10.3% (active) | 3.11% (active) | –
COc1ccc2c(c1)N(CCO)C1=C(C(=O)OC1)C2c1cccc(F)c1 (centres undefined) | 31.3% | 38.9% | 45.2% | 46.3% | 61.2% | 27.6% | -4.39% (active) | 9.38% (active) | 16.3% | –
O=C(CN1C(=O)S/C(=C\C(Cl)=C\c2ccccc2)C1=O)NCCc1ccc(O)cc1 | 6.1% (active) | – | 16% | -50.7% (active) | 24.1% | -69.3% (active) | 94.2% | 6.23% (active) | 5.15% (active) | 39.3%
Cc1ccc(C)n1-c1ccccc1-n1c(C)ccc1C | 108% | – | 93.5% | 98.1% | 128% | 102% | 97.9% | 124% | 78.7% | 71.7%
Cn1cc(-c2csc(-c3cn(C(=O)OC(C)(C)C)c4ccc(Br)cc34)n2)c2ccnc(Cl)c21 | 96.3% | – | 93.6% | 96% | 92.9% | 82.8% | 89.6% | 93.1% | 90.9% | 96.4%
